Results as given in PubChem BioAssay (NCI).
About 79,000 compounds went through this panel and 15% of them were active in at least one assay; those are over-represented in the sample as a whole. Calls of active or inactive are those of the source. Rule as the data show it: active = growth inhibition above about 70%; inactive = the rest. Where a SMILES comes first, the peptide text is derived from it. [ ]: non-standard residue; d: D form. The star is where a group is joined. ξ: configuration not given here. Bz = O=C(c1ccccc1)*; Bn = c1ccc(C*)cc1; ξC = NC(CS)C(=O)O

Key:
[1] = NCI Yeast Anticancer Drug Screen. Data for the rad50 strain (AID 155);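 also: 0% = growth of vehicle-only cultures of the same strain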; conditions: S. cerevisiae rad50 strain growth inhibition; at 50.0 µM; active compounds read high
Method in brief: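 Compounds were tested on a yeast strain with an engineered DNA damage repair alteration; the reported value is growth inhibition normalised to vehicle treatment.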

[2] = NCI Yeast Anticancer Drug Screen. Data for the mec2-1 strain (AID 157); conditions: S. cerevisiae mec2-1 strain, at 50.0 µM, active compounds read high
Method in brief: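 Strain: mec2-1 (DNA repair/cell cycle alteration). Compound exposure, then growth measured; inhibition expressed relative to vehicle.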

[3] = NCI Yeast Anticancer Drug Screen. Data for the sgs1 mgt1 strain (AID 161);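 also: 0% = growth of cultures given vehicle only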; conditions: S. cerevisiae sgs1 mgt1 strain, at 50.0 µM, active compounds read high
Method in brief: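 Test agents were incubated with a DNA-repair-mutant yeast strain. Growth was then read and compared against vehicle-treated controls.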

[4] = NCI Yeast Anticancer Drug Screen. Data for the cln2 rad14 strain (AID 165);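 also: 0% = growth equal to vehicle treated cultures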; conditions: S. cerevisiae cln2 rad14 strain, at 50.0 µM, active compounds read high
Method in brief: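 Compounds are applied to the cln2 rad14 yeast strain, and growth is then compared with that of vehicle-treated cultures to give inhibition.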

[5] = NCI Yeast Anticancer Drug Screen. Data for the bub3 strain (AID 167); conditions: S. cerevisiae bub3 mutant strain, at 50.0 µM, active compounds read high
Method in brief: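 Growth of a checkpoint-deficient yeast mutant is measured after compound exposure. Values represent inhibition relative to vehicle.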

[6] = NCI Yeast Anticancer Drug Screen. Data for the mlh1 rad18 strain (AID 175); conditions: S. cerevisiae mlh1 rad18 strain growth inhibition; at 50.0 µM; active compounds read high
Method in brief: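 Read-out is yeast growth inhibition, calculated against vehicle-only controls. The compound was applied to a strain engineered with DNA damage repair alterations.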

Measured: growth inhibition

CC1(C)CN(Cc2ccccc2)C(C)(C)CN1
inactive: [1] -5.85% | [2] -6.65% | [3] -6.4% | [4] -54.6% | [5] -10.5% | [6] -4.65%

CC(=O)C1=C(C)N2C(=NC3=C(CCc4ccccc43)C2c2ccc(F)cc2)S1 (stereo not drawn)
inactive: [1] -5.6% | [2] -23.9% | [3] -15.4% | [4] 11.3% | [5] -21.8% | [6] -9.8%

CC1(C)CCNc2ccccc2S1
inactive: [1] -0.55% | [2] 1.7% | [3] 2.05% | [4] -25.9% | [5] -11.1% | [6] -14.6%

CS(=O)(=O)c1c(N)c2nc(Cl)cn2c2nc3ccccc3nc12
inactive: [1] -11.4% | [2] -2.1% | [3] -10.3% | [4] -9.15% | [5] -27.1% | [6] -16.5%

COc1ccc(C(C)OC)cc1OC (stereo not drawn)
inactive: [1] -15% | [2] -22.2% | [3] 15.6% | [4] -16.6% | [5] 8.7% | [6] -8.75%

NC(Cc1ccc(OC(c2ccccc2)c2ccccc2)cc1)C(=O)O (stereo not drawn)
inactive: [1] 6.45% | [2] 4.9% | [3] 0.75% | [4] -10.7% | [5] -13.6% | [6] 28.8%

CCOC(=O)C1CSC(N)=N1 (stereo not drawn)
inactive: [1] 4.45% | [2] -38.9% | [3] -11.8% | [4] -29.4% | [5] 5.65% | [6] -7.8%

C/C(=N\N=C(N)N)C(CN(CC(C)C)CC(C)C)C(=O)Nc1ccc(C)cc1C (stereo not drawn)
inactive: [1] 7.6% | [2] 6.55% | [3] 10.3% | [4] 38.3% | [5] -3.85% | [6] 13.8%

Cc1c(C(=O)NNc2ccccc2)n2c(=S)[nH]nc2c2ccccc12
inactive: [1] 33.2% | [2] 10.1% | [3] -7.85% | [4] 8.6% | [5] -14.8% | [6] 45.8%

c1ccc(-c2ccccc2-c2ccccc2-c2ccccc2)cc1
inactive: [1] -58.8% | [2] -5.6% | [3] -5.9% | [4] -39.5% | [5] 21.5% | [6] -12.3%

O=C1CC(=O)N2C=CC=CC2N1 (stereo not drawn)
inactive: [1] -14.8% | [2] -21.6% | [3] -23.1% | [4] -4.7% | [5] -16.7% | [6] -13.5%

CCOC(=O)NC(CC)CO (stereo not drawn)
inactive: [1] -13.1% | [2] -22.9% | [3] -14% | [4] 16.1% | [5] 5.55% | [6] -6.9%

CCCCCCCC/C=C\CCCCCCCC(N)=O
inactive: [1] -20.9% | [2] -34.6% | [3] -11.5% | [4] -53% | [5] -21.1% | [6] -50%

Cc1cc(NS(=O)(=O)c2ccc(Nc3c4ccccc4nc4c(C(=O)NCCN(C)C)cccc34)cc2)no1
inactive: [1] -37.8% | [2] 3.4% | [3] -41.5% | [4] 11.9% | [5] -22.7% | [6] -14.6%

CC(C)C(C)NC(=O)C(C)(C)C(C)(C)C (stereo not drawn)
inactive: [1] -4.85% | [2] -6.35% | [3] 10.6% | [4] -11.2% | [5] -0.7% | [6] -5.55%

CCN(CC)CCOc1ccc(N2Cc3cc(OC)c(OC)cc3C2=O)cc1
inactive: [1] -11.9% | [2] -7.45% | [3] -4.2% | [4] 13.5% | [5] 8.6% | [6] -13.8%

CC1SCC(=O)N1c1nncs1 (stereo not drawn)
inactive: [1] -3.05% | [2] -0.75% | [3] -51.9% | [4] -46.2% | [5] -2.1% | [6] -46.6%

NC(=O)OCc1c(-c2ccccc2)nn(-c2ccccc2)c1COC(N)=O
inactive: [1] -26.2% | [2] -31% | [3] -18.5% | [4] -19.6% | [5] 1.05% | [6] -16.2%

Nc1nc(N)c(N=Nc2cc(Cl)cc(Cl)c2)c(=O)[nH]1
inactive: [1] 24.2% | [2] 9.3% | [3] -12.3% | [4] -1.1% | [5] 3.15% | [6] 8.8%

CC(C)(C)OC(=O)CNC(=O)C(CSC(c1ccccc1)c1ccccc1)NC(=O)CNC(=O)C(CCCCNC(=O)OCc1ccccc1)NC(=O)CNC(=O)C(CSC(c1ccccc1)(c1ccccc1)c1ccccc1)NC(=O)OCc1ccccc1 (stereo not drawn)
inactive: [1] 34.8% | [2] 14.7% | [3] 8.5% | [4] 3.8% | [5] 19.3% | [6] -4.2%

CCc1cc2c(cc1COC(C)=O)C(C)(C)CCC2(C)C
inactive: [1] -10.8% | [2] -19.4% | [3] 5.5% | [4] -13.8% | [5] 4.3% | [6] -31.9%

Cn1c(=O)c2[nH]c(CSc3ccccc3)nc2n(C)c1=O
inactive: [1] 9% | [2] -5.15% | [3] 6.2% | [4] -2.1% | [5] 21.8% | [6] -14.8%

Cc1[nH]c2ccccc2c1C(CC(=O)O)c1ccccc1 (stereo not drawn)
inactive: [1] 13.6% | [2] -1.4% | [3] -12.8% | [4] -4.85% | [5] -4.55% | [6] -4.4%

CCO/N=C(\N)c1ccccc1
inactive: [1] -8.4% | [2] 1.75% | [3] -2.5% | [4] -18.9% | [5] 0.95% | [6] 3.25%

O=C(CNC(=O)c1ccccc1)NC(CSCc1ccccc1)C(=O)O (stereo not drawn) (Bz-Gly-[ξC](Bn)-OH)
inactive: [1] -12.4% | [2] 5.55% | [3] -28.8% | [4] -19.1% | [5] -34.2% | [6] -1.3%

O=C1C2=C(Nc3cc(Cl)ccc3N2)OC1c1ccc(C2OC3=C(Nc4ccc(Cl)cc4N3)C2=O)cc1 (stereo not drawn)
inactive: [1] -20.1% | [2] 11.2% | [3] -7.05% | [4] -33.5% | [5] -7.3% | [6] 17.8%

c1ccc(P(=Nc2cccc(N=P(c3ccccc3)(c3ccccc3)c3ccccc3)c2)(c2ccccc2)c2ccccc2)cc1
inactive: [1] 0.95% | [2] 6.9% | [3] 28.2% | [4] -2.6% | [5] 0.05% | [6] 6.6%

Cc1cc(Cc2cc(Cc3cc(C)cc(C(C)(C)C)c3O)c(C)cc2C)c(O)c(C(C)(C)C)c1
inactive: [1] 50.4% | [2] 18.4% | [3] 13.3% | [4] -1.75% | [5] -23.4% | [6] 38.5%

[Cl][Pt+2][Cl].[NH-]C1CCCCC1C1CCCCC1[NH-] (stereo not drawn)
inactive: [1] 14.6% | [2] -12.4% | [3] -29.2% | [4] -41.2% | [5] -29.8% | [6] -27.4%

C/C(=C\C(=O)c1ccccc1)c1ccccc1
inactive: [1] 17.3% | [2] -5.8% | [3] -20.9% | [4] -16.6% | [5] 12.2% | [6] 57%

O=c1[nH]c(=O)n(C2OC(CO)C(O)C2O)cc1NN=NCc1ccccc1 (stereo not drawn)
inactive: [1] -10.1% | [2] -13.7% | [3] -11.2% | [4] 4.9% | [5] -4.5% | [6] -10.9%

c1ccc(-c2cc[n+]3c4c2ccc2c(-c5ccccc5)cc[n+](c24)CC3)cc1
inactive: [2] 51.5% | [5] 25.8%
active: [1] 78.5% | [3] 89.6% | [4] 73.8% | [6] 87.2%

O=C(Nc1ccccc1Cl)NC1CCCCC1
inactive: [1] 5.1% | [2] -0.55% | [3] 5.35% | [4] 18.7% | [5] 17.1% | [6] 5.8%

CC1(CCC(=O)c2ccc3c(c2)OCO3)OCCO1
inactive: [1] 31.8% | [2] 8.95% | [3] 23.4% | [4] 14% | [5] 24.6% | [6] 26.9%

O=C(Cl)/C=C/c1ccccc1
inactive: [1] 37.1% | [2] 15.5% | [3] 27.9% | [4] -29.1% | [5] 23.9% | [6] 34.9%

Cc1cccc(NC(=S)Nc2ccc(-c3ccc(NC(=S)Nc4cccc(C)c4)cc3)cc2)c1
inactive: [1] -0.2% | [2] 22.6% | [3] 29.9% | [4] 0.15% | [5] 16.2% | [6] 34.7%

C#CC(OC(C)=O)C1OC(n2cnc3c(Cl)nc(Cl)nc32)C(OC(C)=O)C1OC(C)=O (stereo not drawn)
inactive: [1] 37.5% | [2] 2.45% | [3] 21.2% | [4] 17.9% | [5] 10.8% | [6] 24.4%

COc1ccc2nc3c(=O)[nH]c(=O)nc-3n(CC(O)C(O)C(O)CO)c2c1 (stereo not drawn)
inactive: [1] 24.9% | [2] 6.9% | [3] 16.1% | [4] 25.3% | [5] 10.9% | [6] 34.2%
